Assay results taken from ChEMBL document CHEMBL1157539, “Thousands of chemical starting points for antimalarial lead identification” (Nature, 2010).
Over roughly 13,000 compounds, “IFI” has its median near 4; the highest 2% begin near 17. What follows is part of a selection rich in the highest values, with near analogues and random picks from the rest.

Experiment: GSK_TCMDC: Inhibition Frequency Index (IFI). The number of non-kinase HTS assays where a compound showed > 50 % inhibition, expressed as a percentage of the number of such assays in which the compound was tested
Assay type: functional

Compound	IFI [%]
CCCCCCOc1ccc(/C(N)=N\Cc2ccccc2)c2c1CCCC2	13.3
CCCCNCc1ccc(-c2nc(CN(CCCn3ccnc3)C(=O)C3COc4ccccc4O3)cs2)cc1 (centres undefined)	4.93
Cc1ccc(CCC(C)NCC(O)c2cccc(Cl)c2)cc1 (centres undefined)	2.96
Fc1ccc2[nH]c(-c3cccc(-c4ccc(CNCCc5ccncc5)cc4)c3)nc2c1	9.71
C[C@H](Cc1ccc(OCCCCOc2ccc(C[C@@H](C)NC[C@H](O)c3cccc(Cl)c3)cc2)cc1)NC[C@H](O)c1cccc(Cl)c1	11.6
CC(C)N1CCN(C(CN2CCN(CCCOc3ccc4ccccc4c3)CC2)c2ccc(F)cc2)CC1 (centres undefined)	9.85
CCOc1cc2ccccc2cc1CNCCCCCCNCc1cc2ccccc2cc1OCC	11.5
O=c1cc(NCCCNCc2cn(S(=O)(=O)c3ccccc3)c3ccccc23)[nH]c2ccccc12	5.88
COc1cccc(OC)c1OCCCON1C(=N)N=C(N)NC1(C)C	2.9
CN1CCN(CC2(Nc3nccc(NCc4ccc(Cl)cc4Cl)n3)CCCCC2)CC1	35.7
O=C(Nc1cccc(-c2cccc(-c3nc4cc(C(F)(F)F)ccc4[nH]3)c2)c1)c1cccnc1	4.59
CCN(CCCN1CCCCC1)c1cc(C)nc(Nc2ccc(Cl)cc2C)n1	5
O=C(Nc1ccc(Br)cc1)c1cc(Br)ccc1NS(=O)(=O)c1ccc(C(F)(F)F)cc1	25
Cn1c(Nc2cc(C(C)(C)C)on2)nc2cc(Nc3ccnc(Nc4ccc(CS(C)(=O)=O)cc4)n3)ccc21	0.95
C=CCn1c(Sc2ccc(C#N)c([N+](=O)[O-])c2)nnc1-c1ccc(Cl)cc1	4.23
Nc1cccc(CNCc2cccc(-c3ccc(-c4nc5ccccc5[nH]4)cc3)c2)c1	3.81
Cc1cccc(CNc2nc(C)cc(N[C@@H](Cc3ccccc3)C(=O)NC3CCCC3)n2)c1	27.3
CNC(=O)c1cnc(Nc2ccc(N3CCN(C)CC3)cc2)nc1Nc1cccc(OC)c1	4.48
Fc1ccc2[nH]c(-c3cccc(-c4ccc(CNCc5ccccc5)cc4)c3)nc2c1	8.57
CCN(CC)CCCC(C)N=c1cc(C=Cc2ccc([N+](=O)[O-])cc2)[nH]c2ccc(OC)cc12 (centres undefined)	1.65
Cc1cccc2nc(-c3cccc(-c4ccc(NC(=O)c5ccncc5)cc4)c3)[nH]c12	4.42
C=C(C)Cn1cc(C2CCN(CCN3CCC(CNC(=O)c4ccc(-c5ccc(C#N)cc5)cc4)CC3)CC2)c2ccccc21	10.9
Cc1ccc(Nc2nc(C)cc(NC3CCCC3)n2)cc1	21.3

Compound	IFI [%]
NC(=O)C1CCN(Cc2ccc(-c3ccc(-c4nc5cc(F)ccc5[nH]4)cc3)cc2)CC1	4.72
Fc1ccc2[nH]cc(CCNCc3ccc(-c4cccc(-c5nc6ccccc6[nH]5)c4)cc3)c2c1	17.8
C[C@H](Cc1ccc(OCCCOc2ccc(C[C@@H](C)NC[C@H](O)c3cccc(Cl)c3)cc2)cc1)NC[C@H](O)c1cccc(Cl)c1	13.1
CC(C)COc1ccc2ccccc2c1CNCCCCCCNCc1c(OCC(C)C)ccc2ccccc12	22.9
Cc1cccc2nc(-c3ccc(-c4ccc(NC(=O)Nc5ccsc5)cc4)cc3)[nH]c12	8
CCc1c(C)nc(-n2nc(C)cc2NC(=O)C(CC)c2ccccc2)[nH]c1=O (centres undefined)	11.8
CCCNCc1ccc(-c2ccc(CN(CCOC)C(=O)c3cnc(C)cn3)cc2)nc1	0
O=C(NC1CCN(Cc2ccsc2)CC1)c1ccc(-c2cccc(C(F)(F)F)c2)s1	16.7
O=C(NC1CCN(CCCc2ccccc2)CC1)c1ccc(-c2cccc(C(F)(F)F)c2)s1	17.2
CN1CCN(c2ccc3[nH]c(-c4ccc(Cc5cc(Cl)ccc5OCc5ccccc5)o4)nc3c2)CC1	24.7
Cc1ccc(NC(=O)Nc2cccc(Cl)c2)cc1-c1ccc(C(=O)Nc2ccncc2)cc1	25.4
O=C(c1cc(-c2cccs2)n[nH]1)N1CCN(S(=O)(=O)c2ccc(Br)cc2)CC1	0
COc1ccc(CCNC(C)Cc2ccc(C(=O)Nc3ccc(CC(C)NCCc4cccc(Cl)c4)cc3)cc2)cc1 (centres undefined)	9.86
N=C(NCCCCCCCCNC(=N)Nc1ccc(Cl)cc1)Nc1ccc(Cl)cc1	3.65
CN(C)c1ccc(NC2=NC(N)=NC(C)(C)N2)cc1	1.82
CCN(CC)CCCC(C)N/C(=N\c1ccccc1Br)Nc1ccc(C#N)cc1O (centres undefined)	0
CCN1CCC(N(Cc2ccc(-c3ccc(C(F)(F)F)cc3)cc2)C(=O)Cn2c(SCc3cccc(F)c3F)cc(=O)c3ccccc32)C1 (centres undefined)	7.14
COc1ccccc1CCN(C)CCN1CCC(NC(=O)c2ccc(-c3ccc(C(F)(F)F)cc3)cc2)CC1	6.19
COc1ccc(CNC2Cc3ccccc3C2)cc1-c1ccc(OC)c(S(=O)(=O)NCCN2CCCC2)c1	7.69
Cc1ccc(NC(=O)c2ccc(Cl)cc2)cc1-c1ccc(C(=O)Nc2ccncc2)cc1	15.5
CC(=O)Nc1ncc(C(=O)Nc2cccc(-c3cccc(-c4nc5cc(C(F)(F)F)ccc5[nH]4)c3)c2)s1	5.41
CC(C)COc1ccc(Cl)cc1Cc1ccc(-c2nc3cnc4ccccc4c3[nH]2)o1	7.23
c1ccc(Oc2ccc(Nc3ccnc(Nc4cccc(CNCCCN5CCOCC5)c4)n3)cc2)cc1	7.41

Compound	IFI [%]
O=S(=O)(Nc1cccc(CCN2CCCCC2CCN2CCCC2)c1)c1ccc(Oc2ccccc2)cc1 (centres undefined)	17.5
C[C@H](Cc1ccc(C[C@@H](C)NC[C@H](O)c2cccc(Cl)c2)cc1)NC[C@H](O)COc1ccccc1	7.91
Cc1cc(N2CCCC2)nc(Nc2ccc(NC(=O)Cc3ccccc3)cc2)n1	15.4
Cc1ccc(NC(=O)c2cccc(C#N)c2)cc1-c1ccc(C(=O)Nc2ccncc2)cc1	24.6
COc1ccc(CCN(C)CCCN2CCC(NC(=O)c3cccc4c(=O)c5ccccc5sc34)CC2)cc1OC	21.9
CCn1c(-c2nonc2N)nc2c(-c3cccc(NC(=O)Nc4cccc(C(F)(F)F)c4)c3)ncc(OCCCN)c21	14.6
CCCCOc1cc(OC)c2ccccc2c1CCNCCCCNCCc1c(OCCCC)cc(OC)c2ccccc12	19.1
CC(Oc1cc(-n2cnc3ccc(NC(=O)CCN4CCCCC4)cc32)sc1C(N)=O)c1ccccc1Cl (centres undefined)	9.35
CCC(COCc1ccc(Cl)cc1)N(C)CCN(C)C(CC)COCc1ccc(Cl)cc1 (centres undefined)	19.6
N=C(Nc1ccccc1)Nc1cccc(Cc2ccc([N+](=O)[O-])cc2)n1	19.9
CC(C)(C)CCN1CCC(CNC(=O)c2cc(-c3cccc(C(F)(F)F)c3)cs2)C1 (centres undefined)	10
Cc1cc(N[C@@H](Cc2ccccc2)C(=O)NC2CCCC2)nc(NCc2ccccc2C)n1	4.88
O=C(Nc1ccc(CCNCc2ccccc2)cc1)Nc1ccc(OC(F)(F)F)cc1	0.72
CC(C)COc1ccc(Cl)cc1Cc1ccc(-c2nc3cc(CCN4CCCC4)ccc3[nH]2)o1	22.2
COc1cc(CC2c3cc(O)c(Cl)cc3CCN2C)c(OC)cc1C (centres undefined)	2.13
COc1cc2nc(SCCCC#N)n(C3CCCCCC3)c(=N)c2cc1OC	3.6
CCn1cc(-c2nc(-c3cc(OC)cc(OC)c3)no2)c(=O)c2ccccc21	4.35
Cc1[nH]c(C)c(-c2ccc(-c3ccccc3C(F)(F)F)nc2)c(=O)c1Br	0.92
CC(=NNC(S)=Nc1ccccc1Cl)c1ccccn1	6.57
CCOC(=O)c1cccc(NC(=O)Nc2cccc(-c3ncc(OCCCN)c4c3nc(-c3nonc3N)n4CC)c2)c1	16.5
O=C(Nc1ccccc1Cc1ccccc1)c1ccccc1C(F)(F)F	0.78
CC(C)COc1ccc(Cl)cc1Cc1ccc(-c2nc3cc(N4CCN(C)CC4)ccc3[nH]2)o1	17.2
Cc1cc(N2CC=CCC2)nc(NC(=N)Nc2ccc(Cl)cc2)n1	4.29

Compound	IFI [%]
O=[N+]([O-])c1ccc(C=NNc2nc3ccccc3[nH]2)cc1	0
O=C(NC1CCN(Cc2ccc3c(c2)OCCO3)CC1)c1ccc(-c2cccc(C(F)(F)F)c2)s1	22
CN1CCN(CCNc2c3ccccc3nc3c2ccc2ccccc23)CC1	6.99
COc1ccc2cc(-c3nc(-c4c(Cl)cccc4Cl)[nH]c3-c3ccnc(NCCC4CCCN4C)c3)ccc2c1 (centres undefined)	11.3
Cc1ccc2cc(NCCCCCCCCON3C(N)=NC(N)=NC34CCCCC4)ccc2n1	11.6
CCN(CC)CCCNc1ncc2c(-c3ccc(NC(=O)Nc4cc(C(F)(F)F)ccc4F)cc3)nn(C)c2n1	10.8
O=C(Nc1ccc(Cl)cc1)Nc1cccc(-c2cccc(-c3nc4cc(C(F)(F)F)ccc4[nH]3)c2)c1	9
COc1ccc(CCNCCCCCCNCCc2cccc([N+](=O)[O-])c2)cc1OC	0
CN(C)c1ccc(C(c2ccc(N(C)C)cc2)c2cc([N+](=O)[O-])ccc2Cl)cc1	1.47
COc1c(OC)c(OC)c2ccccc2c1CCNCCCCNCCc1c(OC)c(OC)c(OC)c2ccccc12	18.3
Cc1nc(C)c(-c2ccc(C(F)(F)F)cc2)c(O)c1Br	0
CCn1c(-c2nonc2N)nc2c(-c3ccc(CO)o3)ncc(OCCCN)c21	15.4
CC(C)COc1ccc(Cl)cc1Cc1nc(-c2nc3ccc(CN4CCCC4)cc3[nH]2)co1	16.1
Cc1ccc(C)c(S(=O)(=O)Nc2ccc(Br)cc2C(=O)Nc2cccc(C(F)(F)F)c2)c1	21.1
CC1CC1C(=O)NC1CCN(CC2(c3ccccc3)CCCCC2)CC1 (centres undefined)	6.38
CCn1c(-c2nonc2N)nc2c(-c3cccc(NC(=O)Nc4ccc(C#N)cc4)c3)ncc(OCCCN)c21	15.7
Cc1cc(NCCc2ccccc2)nc(NC(=N)Nc2cccc([N+](=O)[O-])c2)n1	6.21
N=C(N)Nc1nccc(NCc2ccccc2)n1	5.3
CCN1CCC(N(Cc2ccc(-c3ccc(C(F)(F)F)cc3)cc2)C(=O)Cn2c(CCc3cccc(F)c3F)cc(=O)c3c2CCC3)CC1	4.96
COc1ccc2c(CNCCCCCCNCc3c(OC)ccc4cc(OC)ccc34)c(OC)ccc2c1	7.38
